# Assay outcomes deposited in PubChem by The Scripps Research Institute Molecular Screening Center.
# DAX1 inh-1: blocks DAX1 repression of SF-1 activated StAR promoter. AID 652010. 370,000 compounds, 1.1% hits. inhibition, % at 6.8 µM. HEK293T StAR-luciferase reporter, SF-1/DAX-1 repression relief;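 active = inhibition above the mean over all tested compounds plus 3 SD, cut at about 3.6% in these data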;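 note: 0% = DAX-1 cells with DMSO and 100% = cells lacking DAX-1 with DMSO; higher inhibition means more luminescence from relief of DAX-1 repression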
# Wee1 stabilizer: human Wee1 degradation inhibition, primary screen; P30291; 220,000 compounds, 1.2% hits; reporter increase, % at 5 µM; HeLa Luc-Wee1K328M stability, luciferase luminescence; 100% = proteasome inhibitor MG132 effect;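 active = activation above the mean of all tested compounds plus 3 SD, set per screening run, cut at about 8.8% in these data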;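 note: cells exposed to compound for 20 h before luminescence read; 0% = DMSO alone and 100% = MG132 at 30 µM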
# hcDAF-12 act: H. contortus DAF-12 activation, primary screen; activation, % at 6.8 µM; HEK293 hcDAF-12 lit1-tk-luc reporter, luminescence; 0% DMSO, 100% Δ7-dafachronic acid; 370,000 compounds, 1.4% hits;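 active = activation above the mean of all tested compounds plus 3 SD, cut at about 5.5% in these data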;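 note: 100% = response to 3 µM Δ7-dafachronic acid high control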
# DAX1 inh-2: inhibitors of human orphan nuclear receptor DAX1 (NR0B1); P51843; inhibition, % at 6.75 µM; HEK293 Gal4-DAX1 luciferase reporter, luminescence; 340,000 compounds, 0.99% hits; AID 504766;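 active = inhibition above the mean over all tested compounds plus 3 SD, cut at about 4.2% in these data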;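 note: 0% = DAX1-transfected cells with DMSO and 100% = empty-vector control cells with DMSO; inhibition shows as a rise in luminescence from relieved DAX1 repression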
# Target sequence (P51843 207-470 limits assumed): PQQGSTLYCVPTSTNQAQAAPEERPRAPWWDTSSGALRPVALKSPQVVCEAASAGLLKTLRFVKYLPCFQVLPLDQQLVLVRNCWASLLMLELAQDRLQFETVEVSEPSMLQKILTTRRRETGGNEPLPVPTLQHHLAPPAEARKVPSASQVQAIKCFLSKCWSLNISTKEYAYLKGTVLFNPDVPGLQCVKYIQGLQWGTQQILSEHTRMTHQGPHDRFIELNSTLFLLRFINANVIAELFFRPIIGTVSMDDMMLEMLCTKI
# hgDAF12 agonist: activates the H. glycines DAF-12 receptor ligand-binding domain | HEK293 GAL4-hgDAF12 UAS-luciferase reporter, agonist luminescence; normalized to butyrate control | activation, % at 6.8 µM | 370,000 compounds, 1.8% hits | AID 687014;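 active = activation above a cutoff set at the mean of all screened compounds plus 3 SD, cut at about 10% in these data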;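 note: 0% = DMSO wells and 100% = sodium butyrate wells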
# ssDAF12 agonist: S. stercoralis DAF-12 activation, primary screen. 370,000 compounds, 1% hits. AID 652126. HEK293 ssDAF-12/GRIP1 lit1-tk-luc reporter, luminescence; % of 3 µM dafachronic acid response. activation, % at 6.8 µM;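 active = activation above the mean over all tested compounds plus 3 SD, cut at about 0.9% in these data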;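 note: 0% = DMSO-only wells and 100% = 3 µM delta7-dafachronic acid wells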
# An asterisk follows results filed as active; nt = not tested or not shown. Most compounds without a hit are left out; they make up all but 4.6% or so of the library.
SMILES,DAX1 inh-1,Wee1 stabilizer,hcDAF-12 act,DAX1 inh-2,hgDAF12 agonist,ssDAF12 agonist
OCCN1CCN(c2nccn3ccnc23)CC1,0,nt,-3,nt,-1,-1
COc1ccc(N2C(=O)C(=O)/C(=C(/O)c3ccc(C)cc3)C2c2cccnc2)cc1 (centres undefined),1,10*,2,0,0,-1
CC(=O)ONC(=Nc1ccccc1)c1nonc1N,0,1,-1,5.2*,2,-1
Cc1ccc2nc(/C(C#N)=C\c3ccc(N4CCOCC4)o3)[nH]c2c1,-1,9.4*,4,0,1,1
Brc1ccc(C[n+]2ccccc2)cc1,0,nt,0,-1,0,-1
Cc1ccnc(N(C(=O)c2cccs2)C(=O)c2cccs2)c1,2,12*,2,3,13*,0
Cn1cnnc1SCC(=O)NCc1ccccc1,1,-2,1,0,12*,-2
O=C(N/N=C/c1c[nH]c2ccccc12)c1cc(Br)ccc1O,0,nt,5,-1,10,1.3*
CC(C)CN(CCOc1cccc(N2C(=O)C3=C(CCCC3)C2=O)c1)CC(C)C,1,9.0*,0,1,4,-1
COc1ccc(NC(=O)C2Cc3c(-c4cccc(F)c4)ccnc3O2)cc1OC (centres undefined),-4,nt,-5,nt,-6,-2
COc1ccc(NC(=O)N/C=C/c2ccccc2)cc1,2,0,1,4,12*,-1
O=C(/C=C/c1cccs1)Nc1ccc(N2CCOCC2)c(S(=O)(=O)Nc2cc(Cl)ccc2Cl)c1,0,1,5.7*,-1,5,-1
COc1cc(/C=N/N=C(N)N)ccc1OCc1ccc(Cl)cc1,0,2,1,-2,5,0
CC(C)NC(=O)c1cc2c(-c3ccc(Cl)cc3)nn(C)c2s1,0,-1,3,4.4*,2,0
COC(=O)c1sc(=S)n(-c2cc(F)ccc2F)c1N,0,1,-1,4.9*,1,0
CCOc1ccc(C(=O)N/N=C/c2ccc(SC)cc2)cc1,0,4,-2,0,3,-1
CCN(CC)C(=O)C1=C(C)N(CCCOC)C(=O)C(CC(=O)NC2CCCCC2)C1 (centres undefined),1,nt,1,1,0,-1
COc1ccc(C)c2sc(=NC(=O)C(C)C)n(C)c12,-1,0,2,0,-1,-1
CC1(C(=O)NS(=O)(=O)c2ccccc2C(F)(F)F)CCN1C(=O)CCc1cccs1 (centres undefined),1,nt,1,nt,0,-1
O=C1Nc2ccccc2N(O)N1c1ccc(S(=O)(=O)Nc2ccccn2)cc1,1,5,3,1,3,0.9*
C=CCn1c(SCC(=O)NCCCC)nc2scc(-c3ccco3)c2c1=O,-1,3,-1,0,-2,-1
Nc1c(C(=O)N/N=C/c2cccnc2)cnn1-c1ccccc1,1,9.6*,-1,2,4,0
CCOc1cnc(C(=O)NNC(=O)C(Br)C(C)C)o1 (centres undefined),-1,0,2,7.8*,-1,-1
FC(F)(F)c1cnc(-c2cnc(-c3ccncc3)nc2)c(Cl)c1,0,-1,-1,0,6,-1
O=C(NCCc1c[nH]c2ccccc12)c1ccc([N+](=O)[O-])o1,-4,nt,1,0,5,-1
SMILES,DAX1 inh-1,Wee1 stabilizer,hcDAF-12 act,DAX1 inh-2,hgDAF12 agonist,ssDAF12 agonist
CC(C)(C)C1(O)CC(C(F)(F)F)=NN1C(=O)CCCc1ccccc1 (centres undefined),0,-2,0,4.6*,-1,-1
COCCNC(=O)C(c1ccc(Cl)cc1)N(Cc1ccco1)C(=O)CCC(=O)Nc1ccccn1 (centres undefined),0,nt,2,8.8*,3,-1
Cc1ccc(C)c(NC(=S)NNC(=O)c2cc3c(s2)CCC(C)C3)c1 (centres undefined),0,-3,-1,1,1,-1
CCOC(=O)N1CCC(Nc2nc3ccccc3nc2NS(=O)(=O)c2ccc(Cl)cc2)CC1,2,4,8.2*,2,9,0
COC(=O)C1=C(NC(=O)c2ccc(C)c(C)c2)CCS1,0,-2,6.1*,0,4,0
CCSc1nc(-c2ccccc2)c(C#N)c(=O)[nH]1,1,-1,-1,-1,0,-1
COc1cc(OC)cc(C(=O)Nc2sc3c(c2C(N)=O)CCC3)c1,0,nt,1,1,7,1.1*
CCOc1ccc(-c2nc(CSCC(=O)NC3CCC3)c(C)o2)cc1,nt,nt,-5,nt,-5,-3
Cc1cc(NC(C)c2ccccc2)n2ncc(-c3ccccc3)c2n1 (centres undefined),1,nt,2,4.7*,8,0
CCCNC(=O)C1(C)CCCN(C(=O)c2cc(C)n(C(C)(C)C)n2)C1 (centres undefined),0,nt,-1,nt,0,-1
Cc1nnc(SC(C)C(=O)NC2CCCCC2C)n1N (centres undefined),0,nt,-2,4.3*,-1,-1
O=C1C(NC(=O)N2c3ccccc3C=Cc3ccccc32)CCCCN1Cc1ccc(Cl)cc1 (centres undefined),-1,nt,-1,nt,-3,-2
CCCCN1CCN(C(=O)C2CCN(S(=O)(=O)c3ccc4[nH]c(=O)oc4c3)CC2)CC1,0,nt,-1,nt,1,-2
COc1ccc(/C=C/S(=O)(=O)NCCc2ccccc2)c(CNC(=O)OC(C)(C)C)c1,-1,nt,-2,nt,4,-1
C#CCN1C=CC(=O)[C@@H](OC(=O)Nc2ccc(C)cc2)[C@H]1c1ccccc1Br,0,nt,2,-1,3,0
Cn1c(=O)cc(OCCCC(=O)Nc2cc(-c3cn[nH]c3)ccn2)c2ccccc21,nt,nt,-6,nt,-11,-3
CCOC(=O)CNC(=O)N1CCCC(Cc2ccccc2)(C(=O)OCC)C1 (centres undefined),1,nt,0,1,2,-1
COC(=O)c1ccccc1NC(=O)c1ccnn1C,0,0,1,-1,-1,11*
COc1cc(NS(=O)(=O)c2ccc3c(c2)C(C)(C)C(=O)N3C)cc(OC)c1,0,nt,-1,5.0*,-3,-1
CC1CCN(c2c(NCc3ccc(C(=O)N4c5ccccc5CC4C)cc3)c(=O)c2=O)CC1 (centres undefined),-2,-1,1,-1,-1,1.1*
O=C(/C=C/c1ccco1)c1ccc(O)cc1,nt,0,nt,nt,nt,nt
CCOC(=O)c1[nH]c2ccccc2c1NC(=S)Nc1cc(C)ccc1C,-1,-2,6.1*,2,5,0
